Assay results reported in PubChem BioAssay (NCATS).
Results filed as inconclusive are left out. Calls of active or inactive are those of the source. Calls follow the shape of the dose curve; as a rule, active = well fitted curve in the direction sought with a large enough effect; inconclusive = small, poorly fitted or top-dose-only effect, or another doubt; inactive = no such curve, though single readings can be large; an effect the other way counts as inactive or inconclusive.

Tests used:
[1] = qHTS of pediatric cancer cell lines to identify multiple opportunities for drug repurposing: Primary screen for MG 63 (6-TG R) cells (AID 1347105); conditions: MG 63 (6-TG R) viability, CellTiter-Glo, 48 h; series mostly up to 46 µM; also: % is scaled to controls: 0 for no effect and ±100 for the full control effect; nearly all actives have a fitted effect of over 50% in size
Outline: (§1)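 Phenotypic viability qHTS, 48 h compound exposure, CellTiter-Glo luminescence read-out; multi-concentration dosing so that potency and efficacy derive directly from the primary screen's curves.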

[2] = qHTS of pediatric cancer cell lines to identify multiple opportunities for drug repurposing: Primary screen for control Hh wild type fibroblast cells (AID 1347106); conditions: Hh wild-type fibroblast viability, CellTiter-Glo luminescence, 48 h; series mostly up to 46 µM;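 also: % is scaled to controls: 0 for no effect and ±100 for the full control effect; a drop in luminescence marks cytotoxicity and a rise apparent proliferation; nearly all actives have a fitted effect of over 55% in size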
Outline: (§2)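 Viability after 48 h compound treatment at 37C, 500-1,000 cells/well, read as ATP luminescence with CellTiter-Glo. Primary screens used 11-point (MIPE, 0.78 nM-46 µM) or 8-point (NPC, 0.59 nM-46 µM) final concentrations; follow-up screens used 11-point dilutions.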

[3] = qHTS of pediatric cancer cell lines to identify multiple opportunities for drug repurposing: Primary screen for Rh30 cells (AID 1347107); conditions: Rh30 rhabdomyosarcoma viability, CellTiter-Glo luminescence, 48 h; series mostly up to 46 µM; also: % is scaled to controls: 0 for no effect and ±100 for the full control effect; nearly all actives have a fitted effect of over 75% in size
Outline: as §2

[4] = qHTS of pediatric cancer cell lines to identify multiple opportunities for drug repurposing: Primary screen for Rh41 cells (AID 1347108); conditions: Rh41 rhabdomyosarcoma viability, CellTiter-Glo luminescence, 48 h; series mostly up to 46 µM;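 also: luminescence drop marks cytotoxic hits; nearly all actives have a fitted effect of over 70% in size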
Outline: as §1

Cc1nc2ccccn2c(=O)c1CCN1CCC(C(=O)c2ccc(F)cc2)CC1
inactive: Potency [1] | outcome [2] | Potency [3] | Potency [4]

COc1ccc(CN(CCN(C)C)c2ccccn2)cc1
inactive: Potency [1] | outcome [2] | Potency [3] | Potency [4]

O=C(O)CN(CCOCCOCCN(CC(=O)O)CC(=O)O)CC(=O)O
inactive: activity change, negative = cytotoxic [1] -8.72% [at 0.597 µM] | activity change, negative = cytotoxic [2] 5.93% [at 0.597 µM] | activity change, negative = cytotoxic [3] 25.4% [at 0.597 µM] | activity change, negative = cytotoxic [4] 18.7% [at 0.597 µM]

Cc1nnc(SCC2=C(C(=O)O)N3C(=O)[C@@H](NC(=O)Cn4cnnn4)[C@H]3SC2)s1
inactive: Potency [1] | outcome [2] | Potency [3] | Potency [4]

Fc1ccc(C(c2ccc(F)cc2)N2CCN(C/C=C/c3ccccc3)CC2)cc1
inactive: Potency [1] | outcome [2] | Potency [3] | Potency [4]

CCN(CC)CCNC(=O)c1ccc(NC(C)=O)cc1
inactive: Potency [1] | outcome [2] | Potency [3] | Potency [4]

C#CCN(C)CCCOc1ccc(Cl)cc1Cl
inactive: Potency [1] | outcome [2] | Potency [3] | Potency [4]

CN(C)C(=O)Oc1ccc[n+](C)c1
inactive: Potency [1] | outcome [2] | Potency [3] | Potency [4]

CN=C(NC#N)NCCSCc1nc[nH]c1C
inactive: Potency [1] | outcome [2] | Potency [3] | Potency [4]

CO[C@@]1(NC(=O)CSCC#N)C(=O)N2C(C(=O)O)=C(CSc3nnnn3C)CS[C@@H]21
inactive: Potency [1] | outcome [2] | Potency [3] | Potency [4]

CCn1cc(C(=O)O)c(=O)c2cc3c(cc21)OCO3
inactive: Potency [1] | outcome [2] | Potency [3] | Potency [4]

CN(C)CCN(Cc1cccs1)c1ccccn1
inactive: Potency [1] | outcome [2] | Potency [3] | Potency [4]
